# Screening data (PubChem)
# This is one part of a sample in which hits are shown more often than they occur.
# FBPA Giardia inh – qHTS Assay for Inhibitors of Fructose-1,6-bisphosphate Aldolase from Giardia Lamblia | purified Giardia FBPA | Potency, µM (titrated, usually from 59.6 µM), for the others: at the top dose activity, negative = inhibition, actives largely listed as inhibitors | actives 0.71% (n = 290,000) | AID 2451, 2010; note: potency is the fitted concentration of half-maximal effect; % is set by controls: 0 for no effect and ±100 for the full control effect; nearly all actives have a fitted effect of over 55% in size
#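 40 nM FBPA preincubated 10 min at RT with compound (up to 57.5 uM final), then substrate plus GAPDH/TPI/NAD/arsenate coupling and diaphorase/resazurin added. Fluorescence read after 20 min at RT, 525/598 nm.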
# Tb PYK inh – qHTS of Trypanosoma Brucei Inhibitors | pyruvate kinase (Trypanosoma brucei), Q57TT1 | TbPYK enzyme, Kinase-Glo Plus ATP luminescence, 45 min | Potency, µM (series often up to 76.8 µM), without a hit: top-dose activity, negative = inhibition, most hits filed as inhibitors | actives 0.12% (n = 410,000); note: potency is the fitted concentration of half-maximal effect; % is set by controls: 0 for no effect and ±100 for the full control effect; nearly all actives have a fitted effect of over 50% in size
#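 Screened from lowest to highest concentration, compounds were pinned into TbPYK/substrate mixtures, and ADP (130 uM final) was added. Plates sat at room temperature for 45 min prior to Kinase-Glo Plus detection by luminescence.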
# LmPK inh – qHTS Assay for Inhibitors of Leishmania Mexicana Pyruvate Kinase (LmPK); Q27686; purified LmPK, Kinase-Glo ATP luminescence, 1 h; Potency, µM (doses to about 57.5 µM), for inactives: at the highest dose activity change, negative = inhibition, most hits filed as inhibitors; actives 0.37% (n = 290,000); note: potency is the fitted concentration of half-maximal effect; % is set by controls: 0 for no effect and ±100 for the full control effect
# Target sequence (Q27686 whole entry, looked up): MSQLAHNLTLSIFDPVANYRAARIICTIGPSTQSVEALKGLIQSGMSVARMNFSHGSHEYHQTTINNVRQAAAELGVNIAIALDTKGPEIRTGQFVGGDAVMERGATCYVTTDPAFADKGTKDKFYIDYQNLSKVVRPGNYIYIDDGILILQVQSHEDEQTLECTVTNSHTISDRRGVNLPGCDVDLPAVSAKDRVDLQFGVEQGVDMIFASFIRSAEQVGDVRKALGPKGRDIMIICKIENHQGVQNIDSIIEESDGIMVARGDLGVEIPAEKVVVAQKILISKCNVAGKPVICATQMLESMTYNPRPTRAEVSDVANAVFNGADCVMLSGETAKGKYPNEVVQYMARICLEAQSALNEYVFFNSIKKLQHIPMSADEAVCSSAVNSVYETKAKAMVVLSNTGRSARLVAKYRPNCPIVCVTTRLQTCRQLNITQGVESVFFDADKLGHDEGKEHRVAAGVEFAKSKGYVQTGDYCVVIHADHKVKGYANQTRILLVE
#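 Kinase-Glo luminescence read after 1 h RT reaction of 0.1 nM LmPK with 0.5 mM PEP and 0.1 mM ADP. Activity scaled between uninhibited and enzyme-free controls.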
# CHX counter – Cycloheximide Counterscreen for Small Molecule Inhibitors of Shiga Toxin; max response, %; actives 12% (n = 300,000); AID 2314, 2010; cell reporter, cycloheximide protein synthesis inhibition counterscreen; in the data active = max response mostly above about 13%, no sharp cut-off; inactive = mostly below about 14%; note: read at 38.3 µM for the half of the compounds with a filed dose; 0% is about no effect
# Shiga inhibitor – A qHTS for Small Molecule Inhibitors of Shiga Toxin; Vero cells, Shiga toxin protein synthesis inhibition reporter; inhibition, % at 38.7 µM; actives 9.2% (n = 290,000); AID 2315, 2010; in the data active = inhibition mostly above about 28%, no sharp cut-off; inactive = mostly below about 43%; note: 0% is about no effect
# RE007 growth inh – qHTS Assay for Inhibitors of the HIV-1 protein Vpr; S. pombe RE007 Vpr strain, BacTiter-Glo ATP luminescence, 24 h; Potency, µM (highest dose often 92.2 µM), for inactives: top-dose activity change, negative = less growth, actives largely listed as inhibitors; actives 0.21% (n = 360,000); active = well fitted falling curve with a large enough effect; inconclusive = small, poorly fitted or top-dose-only effect; inactive = no such curve, though single readings can be large or run the other way; note: potency is the fitted concentration of half-maximal effect; % is set by controls: 0 for no effect and ±100 for the full control effect; nearly all actives have a fitted effect of over 50% in size
#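 Fission yeast RE007 carrying one integrated HIV-1 vpr copy, seeded at OD 0.01 in PMG+AL medium with 23 nL pinned compound. Grown 24 h at 30 degrees; viability read by BacTiter-Glo luminescence after 5 min.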
# Numbers without * were called inactive; ? = inconclusive; · = no result given; [ ] = dose if it differs, or a comment. Unless noted, calls come from the whole dose curve; as a rule, active = well fitted curve in the direction sought with a large enough effect; inconclusive = small, poorly fitted or top-dose-only effect, or another doubt; inactive = no such curve, though single readings can be large; an effect the other way counts as inactive or inconclusive.
SMILES,FBPA Giardia inh,Tb PYK inh,LmPK inh,CHX counter,Shiga inhibitor,RE007 growth inh
O=C(Nc1ccc2c(c1)OCO2)c1ccc(Cl)s1,-18%,-15%,-20%,78*,81*,-1%
CCOC(=O)CN1N=C(/C=C/c2ccc(C(C)C)cc2)CCC1=O,-2%,0%,-6%,35*,37,-15%
Cc1cccc(C(=O)NCC(c2cccs2)S(=O)(=O)c2cccs2)c1 (stereo unspecified),·,2%,·,·,·,·
CSc1nc(N)n2nc(-c3ccc(Cl)cc3)cc2n1,3%,0%,-26%,47*,86*,-13%
CNC(=O)C(C)c1ncc(C(F)(F)F)cc1Cl (stereo unspecified),3%,2%,-2%,-1,2,-6%
CCN(CC)S(=O)(=O)c1ccc(-c2csc(=Nc3cccc(C(F)(F)F)c3)n2Cc2ccc3c(c2)OCO3)cc1,·,1%,·,·,·,·
COc1cc(C(C)C)c2c(c1)S(=O)(=O)N(COc1cc(=O)n3cccc(OCCN4CCCCC4)c3n1)C2=O,2%,·,·,-9,-17,·
COc1ccc(F)cc1S(=O)(=O)NCCc1c(C)[nH]c2c(Cl)cccc12,·,2%,·,·,·,·
CC(C)(C)C1CCc2sc(C(=O)NNC(=O)CCl)cc2C1 (stereo unspecified),9%,-1%,4%,59*,109*,28%
Cc1ccc2nc(-c3sc4nc(C)cc(C)c4c3N)[nH]c2c1,-8%,-2%,2%,26*,43*,-3%
Cc1nc(CCN2C(=O)c3ccccc3C2=O)n[nH]1,6%,-21%,-2%,-1,-15,-6%
CC(=O)Nc1cccc(C(=O)/C=C/c2ccc[nH]2)c1,-6%,-4%,-2%,26*,54*,0%
Cc1cnc(Nc2ccc(F)cc2Cl)nc1-c1c[nH]c(C(=O)N[C@H](CO)c2cccc(Cl)c2)c1,·,0%,·,·,·,·
CCCCC(=O)Nc1ncc([N+](=O)[O-])s1,0%,1%,-5%,17*,54*,-9%
CCCCNC(=S)Nc1ccc(F)cc1,3%,3%,-1%,0,12,-15%
Cc1ccccc1N=C1Nc2ccccc2CS1,-5%,-12%,-27%,29*,122*,?
O=C(NC1CCCC1)c1sc(=S)n2c1[nH]c(=O)c1ccccc12,-6%,-3%,22µM*,-2,-7,-1%
O=C(Nc1cc([N+](=O)[O-])ccc1F)c1ccc2c(c1)OCCO2,-3%,-7%,1%,28*,56*,-7%
O=C(Nc1nc2ccccc2[nH]1)c1ccc(Cl)c([N+](=O)[O-])c1,2%,-2%,-3%,37*,116*,-1%
CC(=O)Nc1cccc(NC(=O)CSc2ccc(-c3sc(-c4ccccc4)nc3C)nn2)c1,·,1%,·,·,·,·
N/C(=N\OS(=O)(=O)c1ccc(Cl)cc1)c1ccncc1,2%,-3%,7%,-1,-5,8%
COc1ccc(-c2cc(C(=O)N3CCN(c4ccccc4)CC3)no2)cc1,5%,1%,-1%,37*,93*,24%
COc1cc(CNCCSc2nnnn2C)ccc1OCc1ccc(C)cc1,·,4%,·,·,·,·
CCc1ccccc1NC(=O)C1CCN(C(=O)N2CC(C)Oc3ccc(Cl)cc32)CC1 (stereo unspecified),·,-1%,·,·,·,·
Cc1ccc(C)c(N2CCN(C(=O)C3CCN(c4nc5ccc(C)cc5[nH]4)CC3)CC2)c1,·,-1%[15.4 µM],·,·,·,·
SMILES,FBPA Giardia inh,Tb PYK inh,LmPK inh,CHX counter,Shiga inhibitor,RE007 growth inh
O=C(Nc1ccc(-n2ccc(C(F)(F)F)n2)cc1)c1cccs1,·,-4%,0%,45*,117*,-7%
Nc1nnc(SCc2ccc(F)cc2Cl)s1,-16%,3%,1%,31*,47*,13%
N#C/C(=C\c1ccc(OCC(N)=O)cc1)c1ccccc1,5%,-5%,-6%,39*,88*,-9%
COc1ccccc1CNC(=O)C(CC(C)C)NS(=O)(=O)c1ccc2c(c1)oc(=O)n2C (stereo unspecified),0%,2%,1%,-5,-10,-4%
CCN(C(=O)c1cc2c(=O)n3ccccc3nc2n1CCCOC)C1CCCCC1,·,-4%,5%,3,-6,-4%
CN(C)c1ccc(N2C(=O)CC(Sc3ccccc3C(=O)O)C2=O)cc1 (stereo unspecified),7%,1%,3%,-1,-3,6.3µM*
Cc1cccc(N2CCN(C(=O)C3CCN(C(=O)c4cc5sccc5n4C)CC3)CC2C)c1 (stereo unspecified),·,-2%,·,·,·,·
Cc1cc(C)cc(OCC(=O)Nc2nc3c(s2)CC(C(C)(C)C)CC3)c1 (stereo unspecified),·,3%,·,·,·,·
Cc1ccc(C(=O)OCC(=O)NCCC2=CCCCC2)s1,4%,0%,0%,0,14,-9%
CCOc1ccc2nc(NC(=O)Cn3c(C)csc3=O)sc2c1,·,-6%,·,·,·,16%
Cc1cccnc1NC(=O)c1ccc(S(=O)(=O)N2CCCCCC2)cc1,·,-1%,·,·,·,-18%
O=C(OCc1ccc(F)cc1)c1ccc2ccccc2n1,4%,6%,1%,25*,46*,0%
Oc1csc(Cc2nc(-c3ccc4ccccc4c3)cs2)n1,-3%,-11%,2%,38*,59*,-6%
Fc1ccc(NC(=S)N2CCCC2)cc1,·,-9%,·,·,·,-17%
CC1=C(C)CC2(SC1)C(=O)N(c1ccccc1)N=C2N (stereo unspecified),-4%,-17%,-1%,23*,48*,-10%
CC(=O)NCCc1csc(-c2ccccc2)n1,0%,0%,-1%,16*,39,4%
CC(C)(C)c1ccc(C(=O)NC(=S)N2CCCC2)cc1,·,-12%,-3%,32*,28,5%
c1ccc(COc2ccc(OCCn3cncn3)cc2)cc1,-5%,3%,-12%,25*,54*,-10%
N/C(Cc1cccc2ccccc12)=N\OC(=O)Cc1cccs1,-19%,-22%,1%,49*,62*,-14%
Cc1ccc(SCCC(=O)N(C)C)cc1,-1%,8%,-12%,17*,23,0%
Cc1cccc(C)c1OCC(=O)N[C@@H](Cc1ccccc1)[C@@H](O)C[C@H](Cc1ccccc1)NC(=O)[C@H](C(C)C)N1CCCNC1=O,·,0%,·,·,·,·
